Only some compounds are listed: those with a hit (about 1.2% of all), similar ones and a draw of the others.
RGS7-Gao: modulates binding of RGS7 to human Galphao; binding response (% of control), % at 10 µM; Multiplexed bead flow cytometry; actives lie on both sides; hit rate 0.35% among 220,000; P09471; in the data active = binding response below about 49% or above about 150%; inconclusive = no clear call, values can overlap the other calls; inactive = in between;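 also: fluorescent Galphao held in activated GDP-AlF4 state binding bead-coupled RGS7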
Target sequence (P09471 whole entry, looked up): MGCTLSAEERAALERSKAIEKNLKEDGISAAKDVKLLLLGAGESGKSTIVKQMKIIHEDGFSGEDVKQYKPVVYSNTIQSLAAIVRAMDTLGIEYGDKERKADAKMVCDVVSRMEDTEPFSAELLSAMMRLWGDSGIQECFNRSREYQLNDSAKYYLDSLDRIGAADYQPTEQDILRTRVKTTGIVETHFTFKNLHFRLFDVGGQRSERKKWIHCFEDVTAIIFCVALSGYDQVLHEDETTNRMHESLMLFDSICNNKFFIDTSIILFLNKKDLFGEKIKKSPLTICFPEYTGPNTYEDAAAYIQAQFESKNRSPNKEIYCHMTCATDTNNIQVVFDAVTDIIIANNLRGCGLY
RGS16-Gao: RGS16-Galphao interaction regulator (human); O15492+P09471; bead-based flow cytometry RGS16-Galphao binding, fluorescence; actives lie on both sides; binding response (% of control), % at 10 µM; hit rate 0.38% among 220,000; AID 1441;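 also: Galphao activated by GDP with aluminum fluoride before binding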
GSH bead fluor: compound fluoresces at 488/530 nm on GSH beads. GSH beads flow cytometry, compound fluorescence 488/530 nm; active compounds read high. fluorescence (KMESF) at 10 µM. hit rate 0.25% among 190,000; in the data active = fluorescence above about 89;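 also: glutathione beads carrying GST-tagged Bcl family fusion proteins plus one bare bead set; values are compound well signal with DMSO vehicle wells as background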
RGS8-Gao: human RGS8-Galphao interaction regulation | multiplexed bead flow cytometry, RGS8-Galphao binding; actives lie on both sides | P09471 | response (percent of control binding), % at 10 µM | hit rate 0.34% among 220,000; in the data active = response below about 60% or above about 140%; inactive = in between;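 also: Galphao activated as the GDP aluminium fluoride complex binding bead-coupled RGS8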
RGS4-Gao reg: human RGS4-Galphao interaction regulation | P09471 | Multiplexed bead flow cytometry, RGS4-Galphao binding; actives lie on both sides | binding response (% of control), % at 10 µM | hit rate 0.33% among 220,000 | AID 1415; in the data active = binding response below about 49% or above about 150%; inactive = in between;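 also: fluorescent Galphao activated with aluminum fluoride binding bead-coupled RGS4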
Avidin fluor: compound fluoresces at 488/530 nm on avidin beads; compound fluorescence 488/530 nm, flow cytometry; active compounds read high; fluorescence (KMESF) at 10 µM; hit rate 0.38% among 220,000; AID 1775; in the data active = fluorescence above about 47
RGS-Gao: RGS4-Galphao interaction regulator (human). shares compounds with RGS16-Gao. multiplexed bead flow cytometry, RGS–Galpha-o binding. RGS4–Galpha-o binding response, % at 10 µM. hit rate 99% among 1,600. AID 1504;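 also: fluorescently labeled Galpha-o bound to GDP with aluminium fluoride binding biotinylated RGS beads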
Biotin-avidin: counter-screen: compounds disrupting biotin binding to avidin beads | shares compounds with RGS16-Gao | streptavidin beads, fluorescein-biotin binding, flow cytometry | inhibition, % at 10 µM | 1,700 tested, under 10 active | AID 1783;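 active = inhibition above 50%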;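 also: median green fluorescence of gated singlet beads compared with DMSO control wells; 0% = DMSO wells and 100% = complete loss of bead fluorescence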
RGS8-Gao single: confirmation of regulators of human RGS8-Galphao interaction. shares compounds with RGS16-Gao. bead-based flow cytometry RGS8-Galphao binding, fluorescence; actives lie on both sides. binding response (% of control), % at 10 µM. hit rate 3% among 1,700; in the data active = binding response below about 72% or above about 130%; inactive = in between;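 also: Galphao activated as GDP AlF4 complex before binding bead RGS8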
RGS7-Gao single: confirmation of regulators of human RGS7-Galphao interaction | response (percent of control binding), % at 10 µM | bead-based flow cytometry RGS7-Galphao binding; actives lie on both sides | hit rate 7.8% among 1,700 | shares compounds with RGS16-Gao; in the data active = response below about 75% or above about 130%; inactive = in between;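 also: fluorescent Galphao activated with GDP and aluminum fluoride binding bead-coupled RGS7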
RGS16-Gao single: confirmation of regulators of human RGS16-Galphao interaction; shares compounds with RGS16-Gao; bead-based flow cytometry, RGS16-Galphao binding; actives lie on both sides; response (% of control binding), % at 10 µM; hit rate 4% among 1,700; AID 1838; in the data active = response below about 74% or above about 130%; inactive = in between;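 also: Galphao activated as the GDP aluminium fluoride complex binding bead-coupled RGS16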
RGS4-Gao confirm: confirmation of regulators of human RGS4-Galphao interaction; hit rate 4% among 1,700; shares compounds with RGS16-Gao; binding response (% of control), % at 10 µM; RGS4-Galphao binding, multiplexed bead flow cytometry; actives lie on both sides; in the data active = binding response below about 74% or above about 130%; inactive = in between
RGS19-Gao single: confirmation of regulators of human RGS19-Galphao interaction. shares compounds with RGS16-Gao. hit rate 5% among 1,700. response (percent of control binding), % at 10 µM. AID 1841. bead-based flow cytometry RGS19-Galphao binding; actives lie on both sides; in the data active = response below about 50% or above about 160%; inactive = in between;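 also: 100% = no compound control and 0% = blank background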
Target sequence (P09471 whole entry, looked up): as above
Target sequence (P49795 whole entry, looked up): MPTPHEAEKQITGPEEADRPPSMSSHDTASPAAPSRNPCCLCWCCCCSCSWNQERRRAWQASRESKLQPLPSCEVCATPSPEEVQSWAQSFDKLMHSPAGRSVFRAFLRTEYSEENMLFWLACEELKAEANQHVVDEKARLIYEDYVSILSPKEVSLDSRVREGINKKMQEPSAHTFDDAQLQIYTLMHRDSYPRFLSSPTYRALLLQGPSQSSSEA
* = called active by the depositor; ? = inconclusive; / = no result shown; [ ] = another dose, or the depositor's remark. Unless noted, no rule for the calls is given here.

SMILES	RGS7-Gao	RGS16-Gao	GSH bead fluor	RGS8-Gao	RGS4-Gao reg	Avidin fluor	Biotin-avidin	RGS8-Gao single	RGS7-Gao single	RGS16-Gao single	RGS4-Gao confirm	RGS19-Gao single	others
O=C(CSc1nn(-c2ccc(F)cc2)c(=S)s1)NC(=O)NCc1ccco1	87.8	19.2*	19	76.4	74.5	2	0.2	109.6	105.5	105.8	103.1	96.0	RGS-Gao=74.5*
O=C(COc1ccccc1C(=O)N/N=C\c1ccc(O)c(O)c1)N/N=C/c1ccc(O)c(O)c1	13.6*	15.9*	4	36.7*	17.0*	4	-3.8	60.5*	21.1*	60.4*	54.0*	53.4
O=C(CSc1nnc(CCCO)n1-c1ccccc1)Nc1nccs1	104.9	98.9	14	99.0	98.5	15	/	/	/	/	/	/
CCOC(=S)NC(=O)c1sc2ccccc2c1Cl	102.5	112.0	17	105.4	103.1	9	/	/	/	/	/	/
O=C(O)COc1ccccc1/C=N/NC(=O)CSc1nc2ccccc2n1Cc1ccc(Cl)cc1	?	98.3	/	100.5	96.9	5	/	/	/	/	/	/
CC(=O)N(Cc1ccccc1C)c1cccc(C)c1C	102.3	102.4	15	104.0	101.9	10	/	/	/	/	/	/
O=[N+]([O-])c1ccc(Nc2nc(NC3CCCCC3)nc(N3CCCC3)n2)cc1	159.6*[activator]	156.9	13	104.4	169.6*[activator]	27	-0.4	91.8	98.0	88.7	95.5	84.6
COc1ccc(N(CC(=O)Nc2ccc(F)c(Cl)c2)S(=O)(=O)c2c(C)noc2C)cc1	100.0	102.4	10	100.5	97.6	11	/	/	/	/	/	/
NC1=NC(c2ccccc2)N=C(Nc2ccccc2)N1 (stereo not given)	?	-30.5*	/	0.9*	-57.8*	-4	-0.9	101.7	103.3	102.5	101.5	109.1
NC(N)=NC(N)=Nc1ccc2ccccc2c1	98.7	100.1	12	95.0	100.8	6	/	/	/	/	/	/
Cc1cc(-c2n[nH]c(=S)n2Cc2ccco2)n(C)n1	92.6	10.2*	14	76.2	90.3	7	0.7	101.7	105.3	97.9	101.8	88.8	RGS-Gao=90.3*
Cc1cccc(Cn2c(=O)n(-c3ccc(CC(=O)NCc4ccco4)cc3)c(=O)c3sccc32)c1	100.3	95.7	22	99.3	100.0	9	/	/	/	/	/	/
COc1ccc(NC(=O)Cn2nnc(-c3ccc(CN4CCOCC4)cc3)n2)c(OC)c1	129.2	169.6	13	144.7*[activator]	148.9	6	-3.8	104.7	105.9	106.3	105.4	98.1	RGS-Gao=148.9*
COc1ccc2nc(N/C(N)=N/C(=S)Nc3c(C)cccc3C)nc(C)c2c1	117.8	203.2*[activator]	22	118.8	113.2	9	0.6	99.4	98.7	102.7	98.9	88.3	RGS-Gao=113.2*
CCN(CC)S(=O)(=O)c1ccc(N=Nc2c(N)[nH]c(=O)[nH]c2=O)cc1	?	98.8	/	101.6	98.6	2	/	/	/	/	/	/
COc1cc(C(=O)N/N=C/c2ccccn2)cc(OC)c1OC	?	12.5*	11	13.0*	20.4*	0	-1.8	100.7	104.8	101.1	101.5	107.2
CC(=O)c1sc(-c2ccc(F)cc2)cc1NS(=O)(=O)c1ccccc1	?	-20.1*	/	1.8*	-36.5*	-3	-0.7	100.6	98.1	101.0	101.5	102.1
O=C(C(=O)N1CCCc2ccccc21)N1CCCc2ccccc21	102.8	182.2*[activator]	7	124.2	104.8	4	-1.6	99.9	101.1	101.4	99.3	97.8	RGS-Gao=104.8*
CCOc1cccc2cc(C(C)=O)oc12	10.3*	5.6*	14	11.2*	11.1*	/	0.6	101.3	101.8	101.6	100.9	113.4
Fc1cccc(Cl)c1/C=N/n1c(-c2cccnc2)n[nH]c1=S	87.6	0.6	10	58.9*	88.5	6	-3.0	93.0	112.7	86.7	95.2	87.1	RGS-Gao=88.5*
NC(=O)c1ccc(F)cc1	18.5*	11.8*	17	15.1*	24.3*	2	-1.0	105.3	111.1	107.4	109.7	100.1
CCN(CC)C(=S)Nc1cc(C(=O)OC)ccc1C(=O)OC	102.9	109.3	12	102.6	101.1	4	/	/	/	/	/	/
COc1ccccc1NC(=O)C1=C(C)NC(=O)NC1c1ccccc1F (stereo not given)	104.2	101.6	21	97.8	99.1	13	/	/	/	/	/	/
NC(=O)CCC(NS(=O)(=O)c1ccc(Cl)cc1)C(=O)NCc1ccc(Cl)cc1 (stereo not given)	84.8	6.5*	6	70.2	89.5	6	0.1	110.5	112.0	113.8	109.4	132.7	RGS-Gao=89.5*
COc1ccc(/C=N/NC(=O)CN2CCSCC2)c(OC)c1	97.5	111.4	12	99.9	95.7	14	/	/	/	/	/	/
Cc1cc(OC(=O)c2ccc(S(=O)(=O)N3CCCC3)cc2)c([N+](=O)[O-])c(=O)[nH]1	109.7	289.5	18	142.4*[activator]	112.3	11	-0.2	102.6	100.5	101.9	99.8	91.2	RGS-Gao=112.3*
N#C/C(=C/c1ccc(N2CCOCC2)o1)C(=O)Nc1ccccc1	198.2*[activator]	249.2	21	104.2	159.0*[activator]	55*	-0.8	102.6	108.3	105.3	105.0	79.4
CC(C)(C)c1ccc(OCC(=O)N/N=C/c2ccc(N3CCOCC3)cc2)cc1	106.3	104.4	21	103.6	105.1	12	/	/	/	/	/	/
CNCCCNC(=O)c1ccc(/C=N/O)nc1	101.7	101.8	13	99.9	101.1	10	/	/	/	/	/	/
C=CCN(c1ccc(Cl)cc1)S(=O)(=O)c1cccc(C(=O)O)c1	?	105.0	25	102.7	106.7	9	/	/	/	/	/	/

Assay outcomes from PubChem BioAssay.
